Screening results: PubChem, National Center for Advancing Translational Sciences (NCATS)
CBFb RUNX1 block – inhibitors of human CBF-beta and RUNX1 interaction; Q01196+Q13951; AID 1477; Potency, µM (top dose mostly 59.8 µM), hits mostly inhibitors; AlphaScreen CBFb-His/RUNX1-biotin binding, biochemical; 230,000 tested, under 10 active
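Read-out: AlphaScreen. Format: His-CBF-beta with biotinylated RUNX1 (30 nM each) preincubated 20 min, compound 15 min, Ni-chelate plus streptavidin beads 90 min; room temperature throughout.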
HPGD block – HPGD (human) dehydrogenase inhibition; Potency, µM, usual class: inhibitors; P15428; 150,000 tested, 4.3% active; purified HPGD, NADH fluorescence kinetic, PGE2 substrate; active means well fitted inhibition curve with a large enough effect, not every such curve was filed as active; inconclusive means small, poorly fitted or top-dose-only effect, or another doubt; inactive means no such curve, though single readings can be large or run the other way
Target sequence (P15428 whole entry, looked up): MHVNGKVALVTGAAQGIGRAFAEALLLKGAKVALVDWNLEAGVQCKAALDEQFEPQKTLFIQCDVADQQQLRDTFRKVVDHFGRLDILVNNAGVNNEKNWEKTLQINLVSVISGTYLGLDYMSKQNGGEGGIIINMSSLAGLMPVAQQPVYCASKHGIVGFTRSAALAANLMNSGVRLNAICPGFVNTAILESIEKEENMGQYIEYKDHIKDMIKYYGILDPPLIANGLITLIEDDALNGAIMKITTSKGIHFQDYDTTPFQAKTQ
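NADH formation kinetics: reaction with 30 uM PGE2 and 1 mM NAD+ (final), 20 nM enzyme, Tris-HCl pH 8 with Tween 20, after 15 min compound preincubation at room temperature. Fluorescence change, last versus first of five reads.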
ALDH1A1 block – blocks purified human ALDH1A1 activity; Purified ALDH1A1, NADH fluorescence, propionaldehyde substrate; 220,000 tested, 7.3% active; Potency, µM (series often up to 75.3 µM), actives largely listed as inhibitors; P00352; AID 1030; active means well fitted inhibition curve with a large enough effect, not every such curve was filed as active; inconclusive means small, poorly fitted or top-dose-only effect, or another doubt; inactive means no such curve, though single readings can be large or run the other way
HTT aggregate – mutant huntingtin aggregation inhibition; Potency, µM (doses to about 46.1 µM), hits mostly inhibitors; 220,000 tested, 1.1% active; AID 1688; PC12 HttQ103-GFP aggregates, Acumen cytometry, 40 h; further: nearly all actives have a fitted effect of over 60% in size
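Ecdysone-promoter PC12 model expressing HTT exon 1 Q103 fused to GFP, induced by tebufenozide at 100 nM final. Compounds titrated; aggregates sized 1–25 µm scored on a 488 nm laser cytometer.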
KDM4E inh – blocks human JMJD2E demethylase activity. B2RXH2. JMJD2E catalytic domain, FDH-coupled NADH fluorescence (FDH is formaldehyde dehydrogenase). Potency, µM (titrated, usually from 57.1 µM), actives largely listed as inhibitors. 230,000 tested, 1.6% active; active means well fitted inhibition curve with a large enough effect, not every such curve was filed as active; inconclusive means small, poorly fitted or top-dose-only effect, or another doubt; inactive means no such curve, though single readings can be large or run the other way; further: nearly all actives have a fitted effect of over 50% in size
HTT ATP protect – Huntington cell model cytoprotection by ATP luminescence | PC12 HTT-Q103 induced, cytoprotection, ATP luminescence, 40 h | 230,000 tested, 0.14% active | AID 1471 | Potency, µM (top dose mostly 56.4 µM), usual class: activators; further: nearly all actives have a fitted effect of over 45% in size
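ATP quantification (ATPlite) reports survival of PC12 cells in which tebufenozide, 100 nM final, switches on Htt exon 1 with 103 glutamines linked to GFP; compounds are titrated.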
Of the large screens only hits and unclear results are named; the others gave an inactive call. Hits are enriched below; roughly 9.8% of the tested compounds scored in any of these assays. Unless noted, the call rests on the fitted dose curve; in most records, active means well fitted curve in the direction sought with a large enough effect; inconclusive means small, poorly fitted or top-dose-only effect, or another doubt; inactive means no such curve, though single readings can be large; an effect the other way counts as inactive or inconclusive.

O=C(NCc1ccccc1)NC1(C(=O)N2CCN(c3ccccc3)CC2)CCCCC1	none
CC(=O)C1C(=O)c2c(cccc2[N+](=O)[O-])C1=Nc1ccc(S(N)(=O)=O)cc1 (centres undefined)	ALDH1A1 block 22.4µM (no result: HPGD block)
O=C(Nc1nnc(COc2ccc(Cl)cc2)s1)C1CCCO1 (centres undefined)	HPGD block 18µM, ALDH1A1 block 10µM
CCN(CC)c1ccc(C=N/C(C#N)=C(\N)C#N)cc1	ALDH1A1 block 11µM
Cc1ccc(S(=O)(=O)N2CCN(C(=O)CSc3nc4ccccc4c(=O)[nH]3)CC2)cc1	ALDH1A1 block 3.16µM, KDM4E inh inconclusive
O=C(CSc1nc2ccccc2c(=O)n1-c1ccccc1)N/N=C/C=C/c1ccccc1[N+](=O)[O-]	ALDH1A1 block 2.8µM (no result: HPGD block)
CCCc1c(C(=O)Nc2ccc(F)cc2C)cnn1-c1ccccc1	ALDH1A1 block inconclusive (no result: HPGD block)
Cc1cc(/C=C2\C(=N)N3N=CSC3=NC2=O)c(C)n1Cc1ccccc1	KDM4E inh inconclusive (no result: HPGD block, ALDH1A1 block)
COc1ccc(OC)c(Cc2nnc(CCC(=O)NC3CCCCCCC3)o2)c1	none (no result: HPGD block)
Cc1ccccc1C(=O)NC(=S)NCc1cccnc1	none (no result: HPGD block)
COCC(=O)N1CCC2(CC1)CN(Cc1cc(C(F)(F)F)cc(C(F)(F)F)c1)C2	none (no result: CBFb RUNX1 block, HTT aggregate, KDM4E inh)
CCC(C)NC(=O)CSc1nnc(-c2c[nH]c3ccccc23)o1 (centres undefined)	none (no result: HPGD block)
O=C1CCC(C(=O)N2CCCC(C(=O)c3ccc4c5c(cccc35)CC4)C2)=NN1 (centres undefined)	ALDH1A1 block inconclusive (no result: HPGD block)
Oc1ccccc1N=Cc1sc2ccccc2c1Cl	ALDH1A1 block inconclusive, KDM4E inh 22µM
CC(=O)c1ccccc1OCCn1nnc(-c2ccc(C)cc2)n1	CBFb RUNX1 block inconclusive, HPGD block inconclusive, HTT aggregate 20µM
O=C(NC(Cc1c[nH]c2ccccc12)C(=O)O)/C(=C\c1ccc2c(c1)OCO2)NC(=O)c1ccccc1 (centres undefined)	none (no result: HPGD block, ALDH1A1 block)
Cn1cnnc1Sc1ccc(C(F)(F)F)cc1[N+](=O)[O-]	none (no result: HPGD block)
Cc1ccc(S(=O)(=O)N(C)C)cc1NC(=O)CSc1ncc(C(F)(F)F)cc1Cl	none
C[C@H]1[C@@H](OC(=O)CCC(=O)O)OC2OC3(C)CC[C@H]4[C@H](C)CC[C@@H]1[C@@]24OO3 (some centres undefined)	HTT aggregate 3.2µM (no result: CBFb RUNX1 block, HPGD block, ALDH1A1 block, KDM4E inh)
C=CCOC(=O)C1=C[C@@H](c2ccc(Br)cc2)C[C@@H](OCc2ccc(CO)cc2)O1	ALDH1A1 block 17.8µM (no result: HPGD block)
COc1ccc(OC)c(C2CC(=O)NC(SC)=C2C#N)c1 (centres undefined)	none
CCOC(=O)c1cnc(N)nc1C(F)(F)F	KDM4E inh inconclusive (no result: HPGD block)
Cc1ccc(-c2n[nH]c(=S)n2/N=C/c2ccc(C)s2)cc1	HPGD block 4µM
CN(C)C(=S)Nc1ccc2c(c1)OCO2	ALDH1A1 block 10µM (no result: HPGD block, HTT ATP protect)
Cc1sc(NC(=O)c2ccccc2F)c(CN2CCCCC2)c1C	HTT aggregate inconclusive, KDM4E inh inconclusive (no result: HTT ATP protect)
O=C(NCc1ccccc1)C1=C[C@H](C2CC2)C[C@H](OCCCCO)O1	ALDH1A1 block inconclusive (no result: HPGD block)
CN(N)c1nc(-c2ccccc2)nnc1C(F)(F)F	none
N[C@@H](CCCCNC(=O)CCCC[C@@H]1SC[C@H]2NC(=O)N[C@H]12)C(=O)O	CBFb RUNX1 block 0.398µM (no result: HPGD block, ALDH1A1 block, HTT aggregate, KDM4E inh, HTT ATP protect)
Oc1oc(-c2ccco2)nc1C=Nc1ccccc1	ALDH1A1 block 22µM
S=c1[nH]nc(C2CCCCC2)n1/N=C/c1ccncc1	HTT aggregate 0.22µM (no result: HPGD block)
CCNC(=S)N/N=C1\CCCCc2ccccc21	ALDH1A1 block inconclusive (no result: HTT ATP protect)
